# In article PMC7826789 (International Journal of Molecular Sciences, 2021):
# System: TEK
row,SMILES,Kinases covered
1,Cl.O=C(Nc1ccc(Oc2ccc3[nH]c(NC(=O)c4ccco4)nc3c2)cc1)Nc1cc(C(F)(F)F)ccc1F [GW683134A],TEK
2,Nc1ncnc2occ(-c3ccc(NC(=O)Nc4cc(C(F)(F)F)ccc4F)cc3)c12 [GW770249X],TEK
3,Cl.O=C(Nc1ccc(Oc2ccc3[nH]c(NC(=O)c4ccccc4)nc3c2)cc1)Nc1cc(C(F)(F)F)ccc1F [GW709042A],TEK
4,COC(=O)Nc1nc2ccc(Oc3ccc(NC(=O)Nc4cc(C(F)(F)F)ccc4F)cc3)cc2s1.Cl [GW693917A],TEK

# System: TYK2
row,SMILES,Kinases covered
1,COc1ccc(-c2cc3c(N)ncnc3o2)cc1 [GW642138X],TYK2
2,Nc1ncnc2[nH]c(-c3ccccc3)nc12 [AH5015],TYK2
3,CN(C)C/C=C/C(=O)Nc1ccc(C(=O)Nc2cccc(Nc3ncc(Cl)c(-c4c[nH]c5ccccc45)n3)c2)cc1 [THZ1],TYK2

# System: YSK4
row,SMILES,Kinases covered
1,COc1cc2c(cc1OC)C(=C(Nc1ccccc1)c1cccc(CN)c1)C(=O)N2 [BIBF0846CL],YSK4
2,Cc1cc(NC(=O)c2cccc(NC(=O)/C=C/CN(C)C)c2)ccc1Nc1nccc(-c2cccnc2)n1 [JNK-IN-7],YSK4
3,NC(=O)c1cccnc1COc1cc(-c2ccc(N3CCOCC3)nc2)cc2ncccc12 [BI01125081],YSK4
4,CC(C)N1CC(=O)N(C)c2cnc(Nc3cccc(S(=O)(=O)CCN4CCOCC4)c3)nc21 [BI00009348],YSK4
5,CCCc1cc(N2CCCN(C)CC2)nc2sc3c(N)ncnc3c12 [BI00604564],YSK4
